# Compounds with a hit are over-represented: about 11% of the library has one in this group of screens.
# hNpr1 antagonist: antagonists of human natriuretic peptide receptor Npr1; AID 1347048; HEK293 hNpr1 GloSensor cGMP, ANP-stimulated luminescence; Potency, µM (highest dose often 46.3 µM), inactives show top-dose activity change, negative = inhibition, most hits filed as inhibitors; P16066; hit rate 1.6% among 76,000; calls by dose curve; note: nearly all actives have a fitted effect of over 60% in size
#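 HEK293 cells stably expressing human Npr1 and cGMP GloSensor pGS-40F, loaded 2 h with 2% GloSensor reagent, given compound 30 min at room temperature. Luminescence read before and 20 min after 0.1 nM hNppA.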
# Luciferase inh: inhibitors of firefly (Photinus pyralis) luciferase | P08659 | purified P. pyralis luciferase, luminescence, biochemical | Potency, µM (series often up to 115 µM), hits mostly inhibitors | hit rate 2.5% among 76,000 | AID 1347043; note: nearly all actives have a fitted effect of over 65% in size
# Target sequence (P08659 whole entry, looked up): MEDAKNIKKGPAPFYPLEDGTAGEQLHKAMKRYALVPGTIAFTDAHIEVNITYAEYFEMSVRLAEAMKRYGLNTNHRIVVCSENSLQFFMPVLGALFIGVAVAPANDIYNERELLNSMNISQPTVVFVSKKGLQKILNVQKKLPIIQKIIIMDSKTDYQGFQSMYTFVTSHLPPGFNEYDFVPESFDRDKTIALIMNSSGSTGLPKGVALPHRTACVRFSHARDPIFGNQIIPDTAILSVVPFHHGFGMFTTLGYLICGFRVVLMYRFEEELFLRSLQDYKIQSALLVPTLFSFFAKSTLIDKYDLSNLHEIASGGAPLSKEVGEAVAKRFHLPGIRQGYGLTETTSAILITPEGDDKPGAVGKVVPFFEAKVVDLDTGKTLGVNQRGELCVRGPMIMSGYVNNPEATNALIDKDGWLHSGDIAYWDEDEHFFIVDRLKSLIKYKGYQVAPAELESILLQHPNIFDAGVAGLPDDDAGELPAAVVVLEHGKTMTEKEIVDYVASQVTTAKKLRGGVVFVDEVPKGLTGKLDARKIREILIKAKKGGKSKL
#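 Purified P. pyralis luciferase (10nM final) in 50mM Tris acetate pH 7.5, 10mM Mg acetate, 0.01% Tween-20, 0.05% BSA with 10uM D-luciferin and 10uM ATP. Compounds titrated qHTS. Luminescence imaged on CCD.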
# HEK cytotox: cytotoxic compounds in HEK 293 cells; AID 1345083; Potency, µM (series often up to 115 µM), for the others: at the highest dose activity change, negative = cytotoxicity, actives largely listed as inhibitors; hit rate 6.6% among 94,000; HEK 293 viability, ATP luminescence (CellTiter-Glo), 48-72 h; note: nearly all actives have a fitted effect of over 60% in size
#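 HEK 293 cells seeded at 250 cells/well were exposed to compound for 48 or 72 hr at 37 degree Celsius. Viability taken as ATP content by CellTiter-Glo luminescence.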
# NIH3T3 tox: kills NIH 3T3 cells; NIH 3T3 viability, CellTiter-Glo ATP luminescence, 48-72 h; Potency, µM (top dose mostly 96.7 µM), for inactives: top-dose activity change, negative = cytotoxicity, usual class: inhibitors; hit rate 4.3% among 94,000; note: nearly all actives have a fitted effect of over 55% in size
#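 First NIH 3T3 cells are plated at 400 cells/well; next compound is pinned in; then plates incubate 48 or 72 hr at 37 °C; finally CellTiter-Glo is added and luminescence read after 10 min.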
# * hit, by the source's call; i = inactive; ? = inconclusive; · = no result given; [ ] = another dose, or the depositor's remark. Unless noted, calls come from the whole dose curve; as a rule, active = well fitted curve in the direction sought with a large enough effect; inconclusive = small, poorly fitted or top-dose-only effect, or another doubt; inactive = no such curve, though single readings can be large; an effect the other way counts as inactive or inconclusive. % is set by controls: 0 for no effect and ±100 for the full control effect; potency is the fitted concentration of half-maximal effect.
SMILES,hNpr1 antagonist,Luciferase inh,HEK cytotox,NIH3T3 tox
O=C(NC1CC1)c1nc(-c2cccc(F)c2)c2cnccn12,11%[70.6 µM],i,?,?
COc1ccc(C(=O)N[C@H]2C[C@@H](c3nc(-c4ccccc4)no3)N(C)C2)cc1,-4%[70.6 µM],i,?,?
CCN1c2cc(C(=O)NCc3ccccc3)ccc2C(=O)N2CCCCCC21 (stereo not drawn),-6%,i,40µM*,-24%
COc1cccc(-c2cn3cc(C(=O)NCC4CCCCC4)nc3s2)c1,·,·,22µM*,?
CN1CCN(c2ccc(-c3nccc4c(=O)cc(N(C)C5CCOCC5)oc34)cn2)CC1,4%[70.6 µM],i,i,89µM*
CC(=O)NCCC(=O)N1Cc2ccccc2CC2(CCCN(CC3CCNC3)C2)C1 (stereo not drawn),·,·,i,i
O=C(Nc1ccc(Cl)cc1)N1CCCC(C(=O)N2CCC(c3nc4ncccc4[nH]3)CC2)C1 (stereo not drawn),·,·,-21%,?
CCn1nccc1C(=O)N1CC(Oc2ccc(-c3nc(-c4ccccc4)no3)cc2)C1,4.5µM*,?,11µM*,?
COc1ccc(-c2ccnc3nc(Cc4ccc(F)cc4)nn23)cc1OC,6%,i,?,?
Cn1cnnc1-c1nn(C)c2c1CN(C(=O)CCc1nc3ccccc3s1)CC2,·,·,-8%,-18%
Cn1ncc2c(C(=O)NCc3cccc(Cl)c3)cc(-c3ccc(Cl)cc3)nc21,·,·,-13%,-16%
O=C(C1CC1)N1CCN(CCn2nc3n(c2=O)CCCC3)CC1,·,·,0%[172 µM],-9%[138 µM]
CCN1CCN(C(=O)C2CCc3nc(N4CCN(C(=O)C5CCC5)CC4)sc3C2)CC1 (stereo not drawn),-2%,i,-13%,5%
COc1ccc(CNC(=O)C2CCN(c3nccc(Nc4ccc(C)cc4)n3)CC2)cc1,·,·,?,28µM*
Cn1ncc2c(C(=O)NCc3ccccc3Cl)cc(-c3ccc(F)cc3)nc21,·,·,?,-32%
O=C(NC1CC1)[C@@H]1CN(Cc2ccncc2F)C[C@H]1CO,-2%,i,-7%,-27%
O=C1COc2ccc(-c3cc(F)cc(F)c3)nc2CN1Cc1ccccc1,1%[70.6 µM],i,?,?
C=CCNC(=O)N[C@H]1CCN2C(=O)c3ccc(Cl)cc3NC(=O)[C@@H]2C1,3%[70.6 µM],i,?,32µM*
COc1ccc(Cc2nc3nccc(-c4ccc(OC)c(OC)c4)n3n2)cc1,1%,i,?,14µM*
O=C(Cn1c(=O)oc2ccccc21)N1CCCC(Cc2noc(-c3ccccc3)n2)C1 (stereo not drawn),7%,40µM*,?,-22%
O=C(c1ccc2cc[nH]c2c1)N1CCC(N2C(=O)C(OCC3CC3)C23CCOCC3)CC1 (stereo not drawn),8%,i,?,-15%
CN(C)Cc1cc(C[C@@H]2C[C@H](NCc3ccccc3O)C2(C)C)no1,-1%[70.6 µM],i,56µM*,?
O=C(NCc1ccc(Cl)cc1)[C@@H]1Cc2nc[nH]c2CN1Cc1ccc(Cl)cc1,?,i,32µM*,45µM*
COc1ccc(CN2CCNc3cnc(OCc4cccnc4)cc3C2)cc1,?,i,?,-23%[138 µM]
O=C(Cc1ccsc1)N1CCC2(CC1)CC(OCC1CC1)CCO2 (stereo not drawn),4%,i,8%,2%
SMILES,hNpr1 antagonist,Luciferase inh,HEK cytotox,NIH3T3 tox
COc1cccc(CNC(=O)CNC(=O)c2cccc(-c3ccc(C(F)(F)F)cc3)c2)c1,·,·,22µM*,?
O=C(NCc1cccc(C(F)(F)F)c1)c1cn2cc(-c3ccccc3)sc2n1,·,·,45µM*,-26%
COC(=O)c1ccc2nc(C[C@@H]3C[C@@H](C(C)C)[C@H](CNC(=O)C4CCC4)C=C3C)[nH]c2c1,-13%,i,?,?
Cc1cc(-c2ccnc(-c3nnc(C)n3-c3ccccc3)c2)ccn1,0%[70.6 µM],i,45µM*,25µM*
COc1ccc(-c2ccccc2C(=O)N2CCC(NC(=O)c3ccc(C)cc3)CC2)nn1,·,·,5%,-13%
COc1cccc(CNC(=O)C2CCCN2Cc2ccc(-c3cncnc3)cc2)c1 (stereo not drawn),·,·,-23%,?
COc1ccc(F)cc1-c1ccc(CN2CCC(NC(=O)c3cccnc3)C2)cc1 (stereo not drawn),·,·,50µM*,?
O=C(Cc1c[nH]c2ccccc12)NC1CCCc2c1[nH]c1ccc(F)cc21 (stereo not drawn),-15%,i,35µM*,32µM*
N#CC1CCN(C(=O)c2cc(-c3cccs3)c3cccn3n2)CC1,·,·,79µM*,?
COc1cccc(Nc2ncc(-c3c(C)noc3C)c3c2OCC3)c1,3%[70.6 µM],i,?,?
Cc1ccc(C(=O)N2CCn3c(nn(-c4ccc(F)cc4)c3=O)C2)cc1,4%,i,-20%,-27%
Cc1cc(C)n(CCc2c(-c3ccccc3)ncn2CCCc2cccnc2)n1,0%,i,1%,50µM*
Cc1ccc(-n2nc3n(c2=O)CCN(C(=O)NC2CCCC2)C3)cc1,·,·,-19%[172 µM],-27%[138 µM]
COc1cccc(-c2cc3c(=O)n(CCNC(=O)COc4cccc(C)c4)ccn3n2)c1,?,22µM*,?,?
O=C(NCC1CC1)C1CCCN1Cc1ccc(-c2cncnc2)cc1 (stereo not drawn),·,·,i,-5%
CC1=C[C@@H](CNC2CCOCC2)[C@H](C(C)C)C[C@H]1Cc1nc2ccccc2n1C,-23%[70.6 µM],i,?,?
O=C(O)COc1ccc(-c2nccc3c2C(=O)N(Cc2ccccc2)CC(COc2ccc(Cl)cc2)O3)cc1 (stereo not drawn),0%,50µM*,0%,?
COc1ccccc1-c1ccc(C(=O)N2CCC(C(=O)NCCCc3ccccc3)CC2)cc1,·,·,79µM*,?
CC1=C[C@@H](CC#N)[C@H](C(C)C)C[C@H]1CC(=O)NC1CCCCC1,1%[70.6 µM],i,89µM*,?
O=C(NCc1ccccc1)c1cn(C2CN(C(=O)Nc3ccc4c(c3)OCCO4)C2)nn1,-12%,?,35µM*,?
CCc1cccc2c(C(CC(=O)NCc3ccc(F)cc3)c3cccc(OC)c3OC)c[nH]c12 (stereo not drawn),0%,i,?,?
O=C(Nc1ccc(Cl)cc1)N1CCN(CCn2nc3n(c2=O)CCCC3)CC1,·,·,4%,-17%
CNC(=O)CCn1ncc2cc(OCc3ccccc3-c3cccnc3OC)ccc21,3%[70.6 µM],?,?,?
